# The campaign covered roughly 360,000 compounds. About 8,200 (2.3%) were called active. What follows is part of a selection rich in actives, with near analogues and random picks from the rest. Values without a mark were called inactive. Rule as the data show it: active = inhibition above about 27%; inactive = the rest.
# Target: Fructose-bisphosphate aldolase (Mycobacterium tuberculosis (strain ATCC 25618 / H37Rv)) (UniProt P9WQA3)
# Assay: Mtb FBA enzyme inhibitors, primary screen, biochemical, fluorescence, strain H37Rv (AID 588726);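 also: 0% = vehicle and 100% = reference inhibitor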
# Settings: purified M. tuberculosis FBA, fluorescence read-out, at 1 µM, stronger effect = higher value
# Chain of Fructose-bisphosphate aldolase (Mycobacterium tuberculosis (strain ATCC 25618 / H37Rv)) (P9WQA3 whole entry, looked up): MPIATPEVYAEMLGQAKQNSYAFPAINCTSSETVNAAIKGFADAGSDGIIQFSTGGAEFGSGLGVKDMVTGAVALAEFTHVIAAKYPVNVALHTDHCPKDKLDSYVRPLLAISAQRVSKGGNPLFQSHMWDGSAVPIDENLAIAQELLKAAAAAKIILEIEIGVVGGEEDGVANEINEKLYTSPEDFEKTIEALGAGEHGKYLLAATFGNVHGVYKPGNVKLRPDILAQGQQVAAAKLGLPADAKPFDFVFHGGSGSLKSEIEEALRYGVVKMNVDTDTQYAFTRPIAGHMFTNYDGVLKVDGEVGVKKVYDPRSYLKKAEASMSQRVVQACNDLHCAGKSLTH
row,Compound,inhibition
1,CCCCCN(C(=O)NC(=O)Nc1ccccc1OC)S(C)(=O)=O,-0.28%
2,Cc1ccccc1CCN(CC(=O)NC1CCCCC1)C(=O)c1csnn1,-2.02%
3,CC12CCC(C(=O)N3CCN(c4ncccn4)CC3)(c3nc4ccccc4nc31)C2(C)C (stereo not drawn),30% (active)
4,CC(NC(=O)COc1ccc(-c2ccccc2)cc1)C1CCCO1 (stereo not drawn),0.11%
5,CN(C)CCCNC(=O)c1ccc2[nH]c3ccccc3c2c1,34.9% (active)
6,O=C(NCc1cccc(Cl)c1)C1CCN(c2nnc(N3CCCC3=O)s2)CC1,-1.53%
7,CN(CCC1CCOCC1)C(=O)CC1C(=O)NCCN1Cc1cccc(F)c1 (stereo not drawn),5.7%
8,CCCCC(CC)CNC(=O)CCCCn1c(=O)[nH]c2ccsc2c1=O (stereo not drawn),-2.17%
9,C=CCNC(=O)C1CC2c3ccccc3C1c1ccccc12 (stereo not drawn),-1.94%
10,CCNC(=S)Nc1ccc2c(c1)c(=O)n(C)n2Cc1ccc(Cl)cc1,59.7% (active)
11,Cc1c(CCC(=O)N[C@@H](CC(C)C)C(=O)O)c(=O)oc2c(C)c3oc4c(c3cc12)CCCC4,13.8%
12,COCC1CCCN(Cc2cn[nH]c2-c2cc3ccccc3o2)C1 (stereo not drawn),0.03%
13,CC(=O)c1nn(-c2cccc(C(F)(F)F)c2)c(=O)[nH]c1=O,2.77%
14,CCOC(=O)c1c(N)n(CCN2CCOCC2)c2nc3ccccc3nc12,113% (active)
15,Cc1sc2nc(-c3ccccc3F)oc(=O)c2c1C,-0.79%
16,CCN(CC)CCCNC(=S)N(CCO)Cc1cc2cc3c(cc2[nH]c1=O)OCO3,13.2%
17,Cc1ccc(C)c(-n2cc(CN3CCN(C(=O)c4ncn[nH]4)CC3)c(-c3ccccc3)n2)c1,-1.74%
18,N#Cc1nc(-c2ccc(OCc3ccccc3)cc2)oc1NCCCN1CCOCC1,92.7% (active)
19,Cc1cc(C(=O)OCC(=O)Nc2ccc(F)c(F)c2)c(C)o1,0.1%

row,Compound,inhibition
1,CCCc1cc(C(=O)N2CCCC(CO)(CCCc3ccccc3)C2)n(C)n1 (stereo not drawn),-1.51%
2,CCOCCCNC(=O)C(NC(=O)c1ccccc1O)c1ccccc1 (stereo not drawn),43.8% (active)
3,O=C1NC(c2cccc(Cl)c2)Nc2ccccc21 (stereo not drawn),30.3% (active)
4,O=C(NCc1ccccc1)c1onc(CSc2ccncc2)c1C(=O)NCc1ccccc1,0.92%
5,CN1C(=O)/C(=C\c2cc(Br)cs2)c2ccccc21,0.16%
6,COc1cccc(NC(=O)CSc2nnc(C3CCCCC3)n2N)c1,-1.25%
7,COc1cccc(CN2CCN(Cc3ccc4cccc(F)c4n3)CC2CCO)c1 (stereo not drawn),2.17%
8,c1ccc2c(c1)CSc1sccc1C2=C1CCNCC1,4.51%
9,COc1ccc(-n2c(C)nn(CC3CC3)c2=O)cc1,-1.25%
10,O=C(NCCCn1ccnc1)C1CCCN(S(=O)(=O)c2cc(Cl)ccc2Cl)C1 (stereo not drawn),-0.78%
11,O=C(COc1ccccc1Cl)N1N=C(c2cccs2)CC1c1ccco1 (stereo not drawn),7.49%
12,Cc1ccc(S(=O)(=O)n2oc(=O)c(C3CCCCC3)c2N)cc1,-0.6%
13,COc1ccc(C2CC(c3ccccc3)=NN2C(=O)c2ccc(Cl)c([N+](=O)[O-])c2)cc1 (stereo not drawn),-0.72%
14,O=c1[nH]c(=O)n(Cc2ccco2)c2c1C(C(F)(F)F)(C(F)(F)F)N=C(c1ccco1)N2,1.76%
15,CCC(C)N(C(=O)CSc1ncnc2c1cnn2-c1ccccc1)C1CCS(=O)(=O)C1 (stereo not drawn),-2.78%
16,CSCCC(Nc1ccc(S(=O)(=O)N2CCOCC2)cc1[N+](=O)[O-])C(=O)OCC(=O)N(C(C)C)C(C)C (stereo not drawn),-2.32%
17,Cc1ccccc1NC(=O)c1ccc(COc2ccc3c(C)cc(=O)oc3c2)cc1,11.9%
18,CC(C)=CCc1c(O)c(CC=C(C)C)c2occ(-c3ccc(O)cc3)c(=O)c2c1O,-0.11%
19,CCN1CCN(C(=O)CN(C)S(=O)(=O)c2ccc(OC)cc2)CC1,-1.71%

# Reference: PubChem BioAssay AID588726 (The Scripps Research Institute Molecular Screening Center, 2011)
